Experimental data published in PubChem BioAssay (NCATS).
Results filed as inconclusive are left out. A call without a number means that no potency is given here. Calls of active or inactive are those of the source. The call rests on the fitted dose curve; in most records, active means well fitted inhibition curve with a large enough effect; inconclusive means small, poorly fitted or top-dose-only effect; inactive means no such curve, though single readings can be large or run the other way.

Tests used:
[1] = qHTS for Inhibitors of the Aldehyde Dehydrogenase Family (ALDH1A2, ALDH1A3, ALDH2, ALDH3A1) (AID 2061307); further: nearly all actives have a fitted effect of over 50% in size; on potency: test system not described further here; potency means the concentration at half of the fitted maximal effect
[2] = molecular target: Retinaldehyde dehydrogenase 3 (Homo sapiens) (UniProt P47895); assay: qHTS for Inhibitors of the Aldehyde Dehydrogenase Family (ALDH1A3) Confirmatory screens (AID 2061311); further: nearly all actives have a fitted effect of over 60% in size; further: potency means the concentration at half of the fitted maximal effect
[3] = molecular target: Retinaldehyde dehydrogenase 3 (Homo sapiens) (UniProt P47895); assay: qHTS for Inhibitors of the Aldehyde Dehydrogenase Family (ALDH1A3) Primary screen (AID 2061315)
[4] = molecular target: Retinal dehydrogenase 2 (Homo sapiens) (UniProt O94788); assay: qHTS for Inhibitors of the Aldehyde Dehydrogenase Family (ALDH1A2) Confirmation screens (AID 2061314); further: nearly all actives have a fitted effect of over 65% in size; further: potency means the concentration at half of the fitted maximal effect
[5] = molecular target: Aldehyde dehydrogenase 1A1 (Homo sapiens) (UniProt P00352); assay: qHTS for Inhibitors of the Aldehyde Dehydrogenase Family (ALDH1A1) Confirmatory screens (AID 2061316); further: nearly all actives have a fitted effect of over 65% in size; further: potency means the concentration at half of the fitted maximal effect

Row | Compound | Potency [1] | Potency [2] | Potency [3] | Potency [4] | Potency [5]
1 | Cc1cc(NS(=O)(=O)c2ccc(Nc3nc(-c4ccc(C)c(C)c4)cs3)cc2)no1 | 0.896 µM (active) | inactive | inactive | – | –
2 | Cc1ccc(-c2ccccc2C=O)c(C)c1 | inactive | inactive | – | inactive | inactive
3 | Cn1sc(=O)n(Cc2ccccc2)c1=O | 10.1 µM (active) | 12.7 µM (active) | – | 8.96 µM (active) | 0.283 µM (active)
4 | COc1cccc(-c2cccc(C(=O)N3CCN(C(=O)c4ccc(C)cc4)CC3)c2)c1 | inactive | inactive | – | inactive | 8.14 µM (active)
5 | Cc1cccc(C(=O)NCc2nnc3cc(-c4nc(C)no4)ccn23)c1 | inactive | inactive | – | inactive | inactive
6 | O=C1Cc2cc(S(=O)(=O)N3CCN(c4ccc(Cl)cc4)CC3)ccc2N1 | inactive | inactive | inactive | – | –
7 | CC(=O)N1CCN(c2ccc(NCc3ccco3)cc2)CC1 | 4 µM (active) | 10.1 µM (active) | – | 14.2 µM (active) | 7.98 µM (active)
8 | CC(=O)c1c(C)n(-c2cccc(C)c2)c2ccc(OC(=O)COc3ccccc3)cc12 | inactive | inactive | – | inactive | inactive
9 | C[C@@H](CO)Nc1cc2c(cc1[S+](=O)([O-])Nc1ccc(Cl)c(Cl)c1)CCC(=O)N2 | inactive | inactive | inactive | – | inactive
10 | CC(=O)c1c(C)n(-c2cccc(Cl)c2)c2ccc(OC(=O)c3ccccc3)cc12 | inactive | inactive | – | inactive | inactive
11 | Cc1ccc2nc3sc(C(=O)NC4CCC(O)CC4)cc3cc2c1 (centres undefined) | 6.34 µM (active) | 20.1 µM (active) | inactive | – | 12.7 µM (active)
12 | COc1ccc2c(c1)c(C(=O)CN(C)C)c(C)n2C | inactive | inactive | – | inactive | inactive
13 | Cc1ccc(CNc2ncnc3ccc(-c4oc(-c5ccccc5)nc4C)cc23)o1 | inactive | 22.5 µM (active) | inactive | – | –
14 | Cc1oc(-c2ccccc2F)nc1CS(=O)(=O)CC(=O)N1CCN(c2cccc(C(F)(F)F)c2)CC1 | inactive | inactive | – | inactive | inactive
15 | Oc1cc2c(cc1CN1CCN(c3ncccn3)CC1)OCO2 | 7.12 µM (active) | 10.1 µM (active) | – | 2.01 µM (active) | 5.65 µM (active)
16 | CN(C)c1ccc(-c2csc(N3CCC(C(N)=O)CC3)n2)cc1 | 11.3 µM (active) | 12.7 µM (active) | – | 14.2 µM (active) | 8.96 µM (active)
17 | Cc1ccc(CNc2ncnc3ccc(-c4ccc([C@@H](C)O)o4)cc23)o1 | inactive | 12.7 µM (active) | inactive | – | 11.3 µM (active)
18 | CSCCC(NS(=O)(=O)c1ccc2c(c1)oc(=O)n2C)C(=O)N1CCN(c2ccc(C(C)=O)cc2)CC1 (centres undefined) | inactive | inactive | – | inactive | inactive
19 | COc1ccc(-c2nc3ccccc3c(=O)n2Cc2ccccc2)cc1CNc1ccc(NC(C)=O)cc1 | 12.7 µM (active) | 11.3 µM (active) | – | 11.3 µM (active) | 11.3 µM (active)
20 | CCOC(=O)c1c(C)n(-c2ccccc2)c2ccc(OC(=O)c3ccccc3)cc12 | inactive | inactive | – | inactive | inactive
21 | O=C(NCC(=O)N1CCN(Cc2ccccc2)CC1)c1cccc(-c2ccsc2)c1 | inactive | inactive | – | inactive | inactive
22 | N#Cc1ccc(-c2ccc(CNc3ccc(N4CCOCC4)cc3)cn2)cc1 | 6.34 µM (active) | 12.7 µM (active) | – | inactive | 4.49 µM (active)
23 | O=C(CCC1CCCN(S(=O)(=O)c2ccccc2F)C1)NCCCN1CCOCC1 (centres undefined) | inactive | inactive | – | inactive | inactive
